Source: PubChem BioAssay (National Center for Advancing Translational Sciences (NCATS))
Shown are actives, neighbours in structure and some others; about 12% of the full set was active somewhere.
HP1b chromo inh – inhibitors of HP1-beta chromodomain binding to methylated histone tails | P83916 | AlphaScreen HP1-beta / biotin-H3K9me3 peptide binding | Potency, µM (series often up to 114 µM), inactives show at the top dose activity change, negative = inhibition, actives largely listed as inhibitors | 390,000 tested, 0.56% active | AID 540317; further: nearly all actives have a fitted effect of over 70% in size
Target sequence (P83916 whole entry, looked up): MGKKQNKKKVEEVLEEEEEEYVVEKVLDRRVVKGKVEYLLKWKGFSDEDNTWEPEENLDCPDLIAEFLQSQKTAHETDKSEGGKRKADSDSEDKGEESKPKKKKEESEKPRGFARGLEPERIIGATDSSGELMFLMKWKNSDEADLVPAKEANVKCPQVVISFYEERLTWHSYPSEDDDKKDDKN
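AlphaScreen: HP1-beta (50 nM) preformed 30 min with biotin-H3(1-18)K9me3 peptide (50 nM) in PBS pH 7.4, 0.01% Tween-20. Compound added for 30 min at RT, then streptavidin donor/nickel chelate acceptor beads (10 ug/mL) for 30 min.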
Sfp inh – inhibitors of Bacillus subtilis Sfp phosphopantetheinyl transferase; Q9F4F7; Biochemical Sfp PPTase activity, qHTS; Potency, µM, for inactives: largest response in the series, negative = inhibition, most hits filed as inhibitors; 310,000 tested, 3.5% active; AID 1490;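 further: the enzyme is Sfp with the accession as filed and its product quenches rhodamine fluorescence; 0% = enzyme reaction without inhibitor and -100% = no enzyme wells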
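Compounds were incubated with enzyme (final 15 nM) for 15 min at room temperature before substrate addition started the reaction. Fluorescence at 525 nm excitation, 598 nm emission was recorded immediately and after 30 minutes.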
G9a inh – inhibitors of human histone lysine methyltransferase G9a; Potency, µM (top dose mostly 102 µM), for inactives: top-dose activity, negative = inhibition, most hits filed as inhibitors; G9a H3K9 monomethylation, AlphaScreen, 2 h; Q96KQ7; 350,000 tested, 8.8% active; further: on the % scale 0 is the no-effect control and ±100 the full control effect; nearly all actives have a fitted effect of over 75% in size
Target sequence (Q96KQ7 913-1193 limits assumed): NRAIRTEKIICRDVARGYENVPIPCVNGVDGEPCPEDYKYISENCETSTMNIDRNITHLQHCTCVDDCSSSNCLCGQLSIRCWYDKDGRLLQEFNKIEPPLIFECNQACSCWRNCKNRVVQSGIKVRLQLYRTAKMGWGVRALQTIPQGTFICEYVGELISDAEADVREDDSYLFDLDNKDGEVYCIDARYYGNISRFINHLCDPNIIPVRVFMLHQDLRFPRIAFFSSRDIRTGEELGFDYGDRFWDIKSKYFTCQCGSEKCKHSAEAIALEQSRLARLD
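Step 1: enzyme (final 20 nM) with compound, 15 min RT. Step 2: substrate peptide 500 nM and SAM 20 uM, 2 h RT. Step 3: anti-H3K9me1 antibody and AlphaScreen beads, 10 min, then plate read.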
PLK1 PBD inh – inhibitors of human PLK1 polo-box domain binding; AID 720504; Plk1 PBD binding of FITC phosphopeptide, fluorescence polarization; P53350; 360,000 tested, 2.8% active; Potency, µM, for inactives: max response, negative = inhibition, usual class: inhibitors; further: series mostly up to about 57 µM; on the % scale 0 is the no-effect control and ±100 the full control effect; nearly all actives have a fitted effect of over 65% in size
JMJD2A Tudor inh – blocks the human JMJD2A Tudor domain | Potency, µM (highest dose often 114 µM), for the others: top-dose activity change, negative = inhibition, most hits filed as inhibitors | AlphaScreen JMJD2A-Tudor / H3K4me3 peptide binding | O75164 | AID 504339 | 390,000 tested, 4.4% active; further: on the % scale 0 is the no-effect control and ±100 the full control effect; nearly all actives have a fitted effect of over 50% in size
BAZ2B inh – inhibitors of human BAZ2B bromodomain; AlphaScreen BAZ2B-H3K14Ac peptide displacement; 360,000 tested, 4.4% active; Q9UIF8; Potency, µM (series often up to 114 µM), without a hit: top-dose activity change, negative = inhibition, most hits filed as inhibitors; further: on the % scale 0 is the no-effect control and ±100 the full control effect; nearly all actives have a fitted effect of over 60% in size
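Compounds, titrated to a top concentration of 110 uM, were incubated 30 min at room temperature with preformed BAZ2B/acetyl-K14 H3 peptide complex (50 nM each). Proximity signal was measured by AlphaScreen after 20 min with beads.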
The depositor's hits bear a star; ? = inconclusive; . = no result given; ! = not confirmed by another sample; [ ] = remark or other dose. The call rests on the fitted dose curve; in most records, active means well fitted curve in the direction sought with a large enough effect; inconclusive means small, poorly fitted or top-dose-only effect, or another doubt; inactive means no such curve, though single readings can be large; an effect the other way counts as inactive or inconclusive. Potency means the concentration at half of the fitted maximal effect.

SMILES | HP1b chromo inh | Sfp inh | G9a inh | PLK1 PBD inh | JMJD2A Tudor inh | BAZ2B inh
Cc1ccc([N+](=O)[O-])c(OCCCN2CCC(Cc3ccccc3)CC2)c1 | ? | . | . | 8% | 20µM* | .
CN1CCN(c2ncc3nc(CCc4ccccc4)c(=O)n(Cc4ccc(F)cc4)c3n2)CC1 | . | -14% | -9%[12.7 µM] | . | . | .
O=C(NC1CCCCCC1)C1CCN(C(=O)N2CCOc3ccc(Cl)cc32)CC1 | -9% | . | 7.9µM* | . | ? | ?
Cc1ccccc1N(C(=O)CNC(=O)c1ccco1)C(C(=O)NC1CCCCC1)c1cccnc1 (stereo not given) | 19% | 22% | 5%[59 µM] | 3% | -11% | 30%
O=C(NCc1ccccn1)C1(C(F)(F)F)C/C(=C\CCO)CCCO1 (stereo not given) | 33% | -13% | . | -11% | 28µM*! | .
COc1ccc(NC(=O)CN(C)C(=O)Cc2ccc(-c3ccccc3)cc2)cc1 | 21% | . | ? | -6% | 100µM* | 6%
O=C(Nc1nc(-c2cccs2)cs1)c1ccc(Cl)cc1 | 41% | 22% | 32µM* | -25% | 17%[57.1 µM] | 3%
C(=N\Nc1nc(Nc2ccccc2)nc(N2CCCCC2)n1)/c1ccco1 | . | 11% | 1% | . | . | ?
CCn1cc(/C=C(\NC(=O)c2ccc(OC)c(OC)c2)C(=O)N2CCOCC2)c2ccccc21 | 18% | 3% | ? | 27µM* | ? | ?
CC(=O)Nc1ccccc1Nc1nc(NCCO)nc(N2CCCC2)n1 | 35% | . | . | . | -13% | .
CN(CCc1ccccn1)c1ccc([N+](=O)[O-])cn1 | 11% | 3% | -3%[59 µM] | 3% | -6% | -9%
Cc1cccc2cc(C(c3nnnn3Cc3ccc4c(c3)OCO4)N3CCCC3)c(=O)[nH]c12 (stereo not given) | 27% | 56µM* | 18µM* | -10% | -4% | -9%
COC(=O)C(C)(C)c1cccnc1C#N | 31% | . | . | -13% | -24% | .
CCC1C(=O)Nc2ccccc2N1C(=O)c1ccc(Cl)nc1 (stereo not given) | 21% | 12% | 31% | -7% | 100µM* | 5%
CSc1nc2nc3c(cc2c(=O)n1-c1ccccc1)COC(C)(C)C3 | 35% | 4% | 50µM* | -20% | 1% | -16%
COc1ccc(C(c2nnnn2Cc2ccc(F)cc2)N2CCN(c3ccc(OC)cc3)CC2)cc1 (stereo not given) | ? | ? | 32µM* | -1% | ? | ?
COC(=O)c1c(C)[nH]c(O)c1C=Nc1ccc(Oc2ccccc2)cc1 | -20% | -2% | -21% | -16% | ? | -17%
CC(=O)OC1CC(OC(C)=O)[C@]2(C)C(CC(=O)[C@]3(C)C2CC[C@@]2(C)C(C(=O)O)OC(=O)C4OC423)C1(C)C (stereo not given in full) | . | -3% | -36%[2.33 µM] | . | . | .
COc1ccc(-c2nc3c(c4c2C[C@H](c2ccccc2)OC4)CN(S(=O)(=O)c2ccc(C)cc2)CC3)c(C)c1 | . | -3% | . | . | . | .
CC(C)(C)c1ccc(/C=N/Nc2nncn2N)cc1 | 27% | -26% | 40µM* | 3% | -10% | -8%
COc1ccc(CNC(=O)Cn2nc(C)c3c(C)n(-c4ccccc4)nc3c2=O)cc1OC | ? | . | -24%[59 µM] | . | -7% | -34%
O=C1CN(S(=O)(=O)c2cccc(Cl)c2Cl)c2ccccc2N1 | 14% | -5% | 50µM* | ? | -10% | 3%
CCN(CC)S(=O)(=O)c1ccc(=O)n(CC(=O)N2CCCc3cc(C)ccc32)c1 | 36% | . | 13%[59 µM] | -13% | -17% | 8%
COc1ccc(Br)cc1CNCCSc1nnnn1C | 8% | 7% | 56µM* | -5% | -25% | -7%
Cc1ccc(-c2nc(N)sc2CC(=O)OCC(=O)NC2CCCC(C)C2C)cc1 (stereo not given) | -14% | -5% | ? | -9% | -25% | -9%
SMILES | HP1b chromo inh | Sfp inh | G9a inh | PLK1 PBD inh | JMJD2A Tudor inh | BAZ2B inh
CCC(C)c1ccccc1N1CC(C(=O)Nc2ccc(N3CCOCC3)cc2)CC1=O (stereo not given) | 0% | . | 2%[2.33 µM] | -5% | -28% | 7%
CCN(CC)S(=O)(=O)c1ccc(N2CCCCC2)c(NC(=O)/C(C#N)=C/c2ccc(OC)cc2)c1 | 23% | 17% | 0%[59 µM] | 3% | -8% | -25%
COc1ccc(-c2noc(COc3ccc4c(c3)OCO4)n2)cc1 | 30% | 10µM* | 17%[59 µM] | 3% | -13% | 9%
CCOC(=O)N1CCN(C(=O)COC(=O)C2CCN(S(=O)(=O)c3c(C)c(C)cc(C)c3C)CC2)CC1 | 3% | . | -4% | -5% | -26% | 1%
CC(NC(=O)c1ccc(Cn2cc([N+](=O)[O-])cn2)cc1)c1ccccc1 (stereo not given) | 9% | 3% | -9%[59 µM] | 27µM* | 50µM* | 8%
Nc1cccc2nsnc12 | -7% | -22% | 11µM* | ? | -15% | -5%
Cc1ccccc1CSc1cn(CC(=O)N2CCCCC2)c2ccccc12 | 55% | . | 9%[59 µM] | . | 4% | -14%
CCn1c(=O)c([N+](=O)[O-])c(Cl)c2ccccc21 | 46% | 9% | -34% | 2.4µM* | -9% | 2%
CCc1ccc(NC(=O)c2cc(S(=O)(=O)N3CCCCCC3)ccc2F)cc1 | 64% | . | 3%[59 µM] | . | -14% | 7%
COc1ccc(C)cc1NC(=O)c1cc(S(=O)(=O)N2CCc3ccccc3C2)ccc1F | -2% | . | -3%[59 µM] | . | -19% | 0%
CC(C)CCOc1ccc(N)cc1 | . | -20% | . | . | . | .
CCN(CC)c1ccc(/C=N/N2CCN(Cc3ccc(C)cc3C)CC2)c(O)c1 | 20µM* | 3% | ? | 8% | 22µM* | 10µM*
O=C(NC1(C(F)(F)F)NC(=O)N(Cc2ccco2)C1=O)c1cccnc1 (stereo not given) | 34% | ? | 40µM* | -7% | -9% | 11%
CCc1ccc(CN2CCC(n3nccc3NC(=O)c3ccccc3OC)CC2)o1 | . | . | . | 2% | . | .
C#CCSc1nnc(-c2ccc(OC)cc2)o1 | -6% | -3% | 45µM* | ? | 3% | 0%
O=C(Nc1ccc2ncccc2c1)c1cc(Cl)ccc1Cl | 36% | 9% | -8% | 1% | -17% | -14%
CN(C)c1ccc(/C=C2\CCC/C(=C\c3ccccc3)C2=O)cc1 | -16% | ? | 3.5µM* | -11% | ? | ?
COCCN1C(=O)C(=O)/C(=C(/O)c2ccc(S(=O)(=O)N3CCOCC3)cc2)C1c1ccc(C(C)C)cc1 (stereo not given) | . | 3% | -10%[2.33 µM] | . | . | 2%
Clc1ccc(Br)c(-c2nc3ccccc3[nH]2)c1 | . | . | . | -10% | . | .
O=[N+]([O-])c1ccc(Sc2ccccn2)nc1 | 33% | 1% | 45µM* | -6% | -14% | -11%
